AmpC inh no detg – AmpC beta-lactamase inhibition without detergent; P00811; AmpC nitrocefin hydrolysis, absorbance 480 nm, 0.0001% Triton; Potency, µM (doses to about 57.1 µM), without a hit: at the highest dose activity change, negative = inhibition, most hits filed as inhibitors; actives 0.52% (n = 330,000); AID 485341;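 also: plate controls were no compound for no effect and no enzyme for full effect; nearly all actives have a fitted effect of over 20% in size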
Target sequence (P00811 whole entry, looked up): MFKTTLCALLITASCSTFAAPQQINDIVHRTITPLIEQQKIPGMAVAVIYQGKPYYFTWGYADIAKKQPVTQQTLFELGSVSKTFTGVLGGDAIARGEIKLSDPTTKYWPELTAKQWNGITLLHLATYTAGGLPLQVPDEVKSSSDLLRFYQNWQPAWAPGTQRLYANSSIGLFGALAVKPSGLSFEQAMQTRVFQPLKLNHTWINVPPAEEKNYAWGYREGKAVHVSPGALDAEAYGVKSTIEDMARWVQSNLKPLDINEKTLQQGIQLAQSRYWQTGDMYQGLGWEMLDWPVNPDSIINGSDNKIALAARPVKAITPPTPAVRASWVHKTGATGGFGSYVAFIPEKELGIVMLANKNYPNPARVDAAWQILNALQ
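20 mM phosphate pH 7.0 + 0.01% (detergent screen) or 0.0001% Triton X-100; 5.3 nM AmpC reagent; cpd preinc 15 min RT; nitrocefin (800 uM stock) to start; A480 q20 s × 4 min; Activity was normalised to no-enzyme and no-compound control wells.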
AmpC inh detg – inhibitors of E. coli AmpC beta-lactamase with detergent | Potency, µM (titrated, usually from 114 µM), inactives show at the highest dose activity change, negative = inhibition, most hits filed as inhibitors | actives 0.041% (n = 370,000) | AmpC hydrolysis of nitrocefin, absorbance 480 nm, 0.01% Triton | P00811;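 also: 0% = no-compound wells and -100% = no-enzyme wells; nearly all actives have a fitted effect of over 25% in size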
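20 mM phosphate pH 7.0 + 0.01% (detergent screen) or 0.0001% Triton X-100; 5.3 nM AmpC reagent; cpd preinc 15 min RT; nitrocefin (800 uM stock) to start; A480 q20 s × 4 min; Activity was normalised to no-enzyme and no-compound control wells.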
Starred values were filed as active, the others as inactive; u = inconclusive; x = not tested or not shown; [ ] = another dose, or the depositor's remark. Shown is part of a subset that was picked to be rich in hits. Calls follow the shape of the dose curve; as a rule, active = well fitted curve in the direction sought with a large enough effect; inconclusive = small, poorly fitted or top-dose-only effect, or another doubt; inactive = no such curve, though single readings can be large; an effect the other way counts as inactive or inconclusive. Potency is read from the fitted curve at half-maximal effect.

SMILES	AmpC inh no detg	AmpC inh detg
COc1ccc(NC(=O)Nc2ccccc2OCc2cc(=O)n3ccccc3n2)c(OC)c1	x	-1%
CCOC(=O)c1sc2ccccc2c1S(=O)(=O)Nc1c(C)cccc1C	x	-3%
Cc1ccc(/C=[N+](/C)[O-])cc1	-12%	u
C=CCOc1ccc(CN(C)CC(=O)N(CC(C)C)c2c(N)n(CC(C)C)c(=O)[nH]c2=O)cc1	6.3µM*	-2%
COCCCNS(=O)(=O)c1ccc(Oc2ncc(C(F)(F)F)cc2Cl)cc1	58%	5%
CN(c1ccccc1)S(=O)(=O)c1cccc(NC(=O)c2ccc(=O)[nH]c2)c1	-27%	-5%
CC(C)(C)OC(=O)NCCc1nnc(SCc2ccccc2Cl)o1	46%	-10%
CCN=c1scc(C)n1/N=C/c1cc(Br)c(O)c(Br)c1	-27%[11.4 µM]	-14%
CCc1cccc(NC(=O)CN2C(=O)COc3ccc(S(=O)(=O)Nc4ccccc4)cc32)c1	x	24%
COc1cc2c(cc1NC(=O)Nc1ccc(C)cc1)oc1ccccc12	-43%	-1%
O=C(c1ccc2c(c1)N(Cc1cccc(Cl)c1)C(=O)c1ccccc1S2(=O)=O)N1CCC(Cc2ccccc2)CC1	x	10%
Cc1ccccc1CNC(=O)c1ccc2nc(SCc3ccc(F)cc3)n(C)c2c1	x	21%
FC(F)(F)c1nc2ccccc2n2c(-c3ccc(Cl)cc3)nnc12	-7%	u
COc1cc(/C=N/NC(=O)CCOc2ccccc2C)cc(Br)c1O	22µM*	1%
CCOc1ccccc1NC(=O)c1ccc2c(c1)CCN2S(C)(=O)=O	x	20%
COc1ccc(-n2nc(C(=O)NCCc3ccc(OC)c(OC)c3)c3c4ccccc4n(C)c3c2=O)cc1	x	0%
CCOc1ccc(/C=C/C(=O)c2cc(Br)ccc(=O)c2O)cc1	32µM*	u
O=C(Cn1cc2c(n1)CCCCC2)N1CCc2ccccc2C1	0.56µM*	u
COc1ccc(CN2CCN(c3nc4ccccc4s3)CC2)cc1	-3%	-4%
O=C(NNS(=O)(=O)c1ccc(Cl)cc1)c1cc(-c2ccccc2)nc2ccccc12	28µM*	-5%
COc1cccc(CNC(=O)CN2C(=O)N(c3c(C)cccc3C)S(=O)(=O)c3ccccc32)c1OC	x	1%
COc1cccc(CNC(=O)C2CCCN(c3nn4cc(-c5ccc(C)cc5)nc4s3)C2)c1 (stereo not given)	x	14%
CCOC(=O)c1sc(NC(=O)Cn2nnc3sc4c(c3c2=O)CCC(C(C)(C)C)C4)nc1C (stereo not given)	3.5µM*	-10%
Cc1ccc(-c2nc(CS(=O)(=O)CC(=O)N3CCCCCC3)c(C)o2)cc1	6.3µM*	-12%
O=C(O)C1Nc2c(O)cc(Cl)c([N+](=O)[O-])c2C2C=CCC12 (stereo not given)	7.1µM*	40µM*
SMILES	AmpC inh no detg	AmpC inh detg
COc1ccc(Cn2c(=O)[nH]c3cc(C(=O)N4CCN(c5cc(Cl)ccc5C)CC4)ccc3c2=O)cc1	x	10%
COC(=O)c1cc(=O)n(CCc2ccc(OC)cc2)c(=Nc2ccc(F)c(Cl)c2)s1	-6%	-5%
CCOc1ccc(CC(=O)NCCc2sc3nc(-c4ccc(F)cc4)nn3c2C)cc1	x	0%
C/C(CC(=O)Nc1ccc(Cl)c(C(F)(F)F)c1)=N\NC(=O)c1cc2ccccc2cc1O	10µM*	-6%
CCn1c(CCNC(=O)c2ccc(F)cc2)nc2ccccc21	-2%	-8%
C/C(=N\NC(=S)Nc1ccc(F)cc1)c1ccc2c(c1)OCCO2	20µM*	-6%
CCOc1ccc(NC(=O)C2C3CCC4C(CCC32)C4(Cl)Cl)cc1 (stereo not given)	-5%[2.29 µM]	-9%
O=C(O)c1ccc2c(c1)C(=O)N([C@H](Cc1ccc(O)cc1)C(=O)O)C2=O	-4%	u
CCC1=NN2C(=N)/C(=C\c3cccn3-c3ccc(C)cc3C)C(=O)N=C2S1	25µM*	u
CCOc1ccc(C(=O)/C=C/c2ccc(OC)c(OC)c2)cc1	66%	-4%
Cc1cccc(-c2nc(CS(=O)CC(=O)N3CCc4ccccc4C3)c(C)o2)c1 (stereo not given)	76%	u
Cc1cccc(S(=O)(=O)NNC(=O)c2cc(-c3ccc(F)cc3)nc3ccccc23)c1	-42%	-11%
Cc1cc(C(=O)OCC(=O)NC2CCCCC2C)c2ccccc2n1 (stereo not given)	1%	x
NC(=O)c1ccc(NC(=O)COC(=O)c2c3c(nc4ccccc24)/C(=C\c2cccs2)CCC3)cc1	3.2µM*	-3%
CCCOC(=O)c1ccc(NC(=O)c2c(Cl)ccc(Cl)c2OC)cc1	28µM*	-7%
CN1CCN(C(c2ccc(F)cc2)c2sc3nc(-c4ccco4)nn3c2O)CC1 (stereo not given)	x	2%
O=C(N/N=C(/CC(=O)c1cccs1)C(F)(F)F)c1ccc(O)cc1	7.9µM*	-6%
S=c1[nH]cnc2scc(-c3ccc(Cl)cc3)c12	8.9µM*	-1%
COc1cc(CNc2ccc(O)cc2)cc(Br)c1OCc1ccccc1F	-24%	-4%
CCn1c(C(=O)NCc2ccc(C)cc2)cc2sc(Cl)cc21	x	21%
